PubChem BioAssay (EPA / NIEHS)
Several values for one entry are separate records, joined by “and”; a condition that tells them apart may be missing. Equal entries are not always repeated. Results filed as inconclusive are left out. A structure can be active in one record and inactive in another. Activity calls are given as the source filed them. How the source made its calls: active means hit-call score of the fitted dose curve at least 0.9, where 1 is the maximum; inconclusive means response in the unintended direction; inactive means score below 0.9.

Experiments:
[1] = target: human Ephrin type-A Receptor 2 (EphA2), EPHA2 (gene 1969) (UniProt P29317); test: NVS_ENZ_hEphA2: NovaScreen (NVS) Enzymatic Assay for human Ephrin type-A Receptor 2 (EphA2) (AID 2283155)
Sequence of human Ephrin type-A Receptor 2 (EphA2), EPHA2 (gene 1969) (P29317 whole entry, looked up): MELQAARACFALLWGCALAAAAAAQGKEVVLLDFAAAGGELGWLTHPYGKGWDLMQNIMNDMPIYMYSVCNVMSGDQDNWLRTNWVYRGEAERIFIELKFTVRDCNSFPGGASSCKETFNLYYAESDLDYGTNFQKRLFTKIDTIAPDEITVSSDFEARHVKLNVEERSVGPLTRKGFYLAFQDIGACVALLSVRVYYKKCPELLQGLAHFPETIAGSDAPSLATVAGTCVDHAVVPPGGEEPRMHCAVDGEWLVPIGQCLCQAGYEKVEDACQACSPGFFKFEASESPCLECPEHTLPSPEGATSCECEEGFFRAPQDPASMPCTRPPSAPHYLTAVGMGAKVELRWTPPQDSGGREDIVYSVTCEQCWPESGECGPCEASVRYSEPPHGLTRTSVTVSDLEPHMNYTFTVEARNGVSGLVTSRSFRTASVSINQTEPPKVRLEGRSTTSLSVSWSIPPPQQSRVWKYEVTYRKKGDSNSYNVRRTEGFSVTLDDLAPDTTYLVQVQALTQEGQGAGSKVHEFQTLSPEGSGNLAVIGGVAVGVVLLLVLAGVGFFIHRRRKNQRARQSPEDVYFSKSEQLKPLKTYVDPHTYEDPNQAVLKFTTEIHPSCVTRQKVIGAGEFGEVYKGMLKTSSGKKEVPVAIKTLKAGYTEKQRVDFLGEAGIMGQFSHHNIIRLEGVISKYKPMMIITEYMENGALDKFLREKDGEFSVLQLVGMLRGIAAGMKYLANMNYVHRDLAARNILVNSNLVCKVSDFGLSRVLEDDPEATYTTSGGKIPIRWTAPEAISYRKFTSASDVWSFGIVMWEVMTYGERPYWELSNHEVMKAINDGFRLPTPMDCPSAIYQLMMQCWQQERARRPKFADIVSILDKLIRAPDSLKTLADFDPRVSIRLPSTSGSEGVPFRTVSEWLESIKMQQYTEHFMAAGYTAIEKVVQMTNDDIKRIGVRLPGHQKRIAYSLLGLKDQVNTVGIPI
Method in brief: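 Cell-free recombinant EphA2 kinase with specific substrate, 1 h, fluorescence with electrophoretic mobility-shift separation of substrate and product. Primary screen at 25 uM in duplicate; hits retested in singleton concentration-response up to 50 uM, referenced to DMSO.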

[2] = target: human Esterase Plasma (ES), BCHE (gene 590) (UniProt P06276); test: NVS_ENZ_hES: NovaScreen (NVS) Enzymatic Assay for human Esterase Plasma (ES) (AID 2283157)
Sequence of human Esterase Plasma (ES), BCHE (gene 590) (P06276 whole entry, looked up): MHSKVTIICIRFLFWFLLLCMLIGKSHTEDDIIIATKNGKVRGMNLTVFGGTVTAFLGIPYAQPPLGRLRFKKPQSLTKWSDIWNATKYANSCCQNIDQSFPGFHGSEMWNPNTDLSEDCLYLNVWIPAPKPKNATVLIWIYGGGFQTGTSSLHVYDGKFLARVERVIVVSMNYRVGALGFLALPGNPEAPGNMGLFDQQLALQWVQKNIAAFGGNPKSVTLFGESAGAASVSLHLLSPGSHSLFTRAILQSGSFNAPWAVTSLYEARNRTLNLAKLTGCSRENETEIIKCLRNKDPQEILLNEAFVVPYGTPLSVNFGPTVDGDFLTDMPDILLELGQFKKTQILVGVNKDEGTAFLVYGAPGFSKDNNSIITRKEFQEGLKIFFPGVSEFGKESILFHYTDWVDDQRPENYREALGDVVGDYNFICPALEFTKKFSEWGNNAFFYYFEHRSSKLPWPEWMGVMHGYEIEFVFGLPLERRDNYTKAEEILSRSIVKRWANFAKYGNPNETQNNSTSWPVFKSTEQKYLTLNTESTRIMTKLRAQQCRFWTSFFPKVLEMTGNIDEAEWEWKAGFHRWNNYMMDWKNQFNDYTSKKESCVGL
Method in brief: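 Cell-free enzyme assay using esterase extracted from human plasma; colorimetric absorbance read 0.25 hour after dosing. Single-concentration duplicate screen at 25 uM, then concentration-response up to 50 uM; loss of signal scored against DMSO baseline.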

[3] = target: human Ephrin type-A Receptor 1 (EphA1), EPHA1 (gene 2041) (UniProt P21709); test: NVS_ENZ_hEphA1: NovaScreen (NVS) Enzymatic Assay for human Ephrin type-A Receptor 1 (EphA1) (AID 2283158);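 further: activity is signal loss versus DMSO meaning EphA1 kinase inhibition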
Method in brief: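 Chemicals first tested in duplicate at 25 uM against recombinant EphA1 with a fluorescent substrate; those passing threshold went to singleton dose-response topping at 50 uM. Activity read 1 h later as mobility-shift fluorescence, loss of signal relative to DMSO.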

[4] = target: human Fibroblast Growth Factor Receptor 1 (FGFR1), FGFR1 (gene 2260) (UniProt P11362); test: NVS_ENZ_hFGFR1: NovaScreen (NVS) Enzymatic Assay for human Fibroblast Growth Factor Receptor 1 (FGFR1) (AID 2283159);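 on AC50: hits lower the signal so potencies describe inhibitors of the kinase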
Sequence of human Fibroblast Growth Factor Receptor 1 (FGFR1), FGFR1 (gene 2260) (P11362 whole entry, looked up): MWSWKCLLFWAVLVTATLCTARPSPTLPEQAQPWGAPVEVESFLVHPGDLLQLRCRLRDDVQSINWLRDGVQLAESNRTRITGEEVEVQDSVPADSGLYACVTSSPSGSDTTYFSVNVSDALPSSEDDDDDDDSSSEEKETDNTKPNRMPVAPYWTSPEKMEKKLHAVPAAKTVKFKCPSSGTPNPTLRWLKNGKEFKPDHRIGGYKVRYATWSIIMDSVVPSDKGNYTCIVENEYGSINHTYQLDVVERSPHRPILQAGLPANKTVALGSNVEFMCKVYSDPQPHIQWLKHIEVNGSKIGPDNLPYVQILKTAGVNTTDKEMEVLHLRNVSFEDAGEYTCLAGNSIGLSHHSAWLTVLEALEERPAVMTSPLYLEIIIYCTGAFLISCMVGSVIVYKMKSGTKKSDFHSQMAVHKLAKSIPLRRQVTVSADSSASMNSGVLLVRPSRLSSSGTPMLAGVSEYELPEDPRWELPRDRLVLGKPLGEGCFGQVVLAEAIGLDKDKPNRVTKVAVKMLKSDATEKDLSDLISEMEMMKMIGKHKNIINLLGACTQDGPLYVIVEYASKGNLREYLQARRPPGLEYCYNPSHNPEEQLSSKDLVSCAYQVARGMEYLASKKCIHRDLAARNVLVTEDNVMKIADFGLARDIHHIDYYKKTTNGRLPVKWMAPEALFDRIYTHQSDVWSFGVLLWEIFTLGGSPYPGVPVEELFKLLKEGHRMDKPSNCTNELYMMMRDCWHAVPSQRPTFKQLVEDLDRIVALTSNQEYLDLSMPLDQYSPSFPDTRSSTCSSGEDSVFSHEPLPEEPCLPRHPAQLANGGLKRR
Method in brief: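 Cell-free recombinant kinase with fluorescent substrate, product separated by electrophoretic mobility shift; read 1 hour after dosing, loss of signal relative to DMSO. Initial screen in duplicate at 25 uM, actives followed in concentration series.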

[5] = target: human Mitogen-Activated Protein Kinase 1 (MAPK 1), MAPK1 (gene 5594) (UniProt P28482); test: NVS_ENZ_hMAPK1: NovaScreen (NVS) Enzymatic Assay for human Mitogen-Activated Protein Kinase 1 (MAPK 1) (AID 2283175)
Sequence of human Mitogen-Activated Protein Kinase 1 (MAPK 1), MAPK1 (gene 5594) (P28482 whole entry, looked up): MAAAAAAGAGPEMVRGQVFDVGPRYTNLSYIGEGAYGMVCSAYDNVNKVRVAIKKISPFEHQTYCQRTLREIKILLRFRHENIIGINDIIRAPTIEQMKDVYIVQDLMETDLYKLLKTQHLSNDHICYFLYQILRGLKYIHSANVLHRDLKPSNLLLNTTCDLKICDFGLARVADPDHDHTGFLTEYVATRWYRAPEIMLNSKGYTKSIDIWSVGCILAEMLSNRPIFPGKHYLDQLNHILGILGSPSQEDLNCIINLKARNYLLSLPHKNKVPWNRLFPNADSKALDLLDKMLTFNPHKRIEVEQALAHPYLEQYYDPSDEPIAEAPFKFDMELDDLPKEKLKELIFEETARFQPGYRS
Method in brief: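 Cell-free recombinant human MAPK1 enzymatic assay, fluorescence/electrophoretic mobility shift read at 1 h; loss of signal vs DMSO. Primary screen in duplicate at 25 uM; actives (e.g. ≥30% inhibition) run as concentration-response up to 50 uM.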

[6] = target: Mitogen-activated protein kinase 3 (Homo sapiens) (UniProt P27361); test: NVS_ENZ_hMAPK3: NovaScreen (NVS) Enzymatic Assay for human Mitogen-Activated Protein Kinase 3 (MAPK 3) (AID 2283177)
Sequence of Mitogen-activated protein kinase 3 (Homo sapiens) (P27361 whole entry, looked up): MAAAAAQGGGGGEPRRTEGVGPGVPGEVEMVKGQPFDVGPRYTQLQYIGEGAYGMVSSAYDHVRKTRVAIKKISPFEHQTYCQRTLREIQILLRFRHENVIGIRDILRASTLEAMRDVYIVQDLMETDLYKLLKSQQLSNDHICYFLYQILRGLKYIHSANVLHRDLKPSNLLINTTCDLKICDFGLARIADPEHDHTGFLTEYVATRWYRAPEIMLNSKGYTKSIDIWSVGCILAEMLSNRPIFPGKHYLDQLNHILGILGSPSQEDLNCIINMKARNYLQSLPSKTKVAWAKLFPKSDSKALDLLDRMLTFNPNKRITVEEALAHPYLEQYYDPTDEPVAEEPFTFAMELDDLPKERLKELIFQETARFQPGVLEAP
Method in brief: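 Cell-free enzymatic assay with recombinant protein and specific substrate; fluorescence and electrophoretic mobility shift read-out 1 h after dosing. Primary screen duplicate at 25 uM; actives then run in concentration-response up to 50 uM, loss of signal versus DMSO.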

[7] = target: human Matrix Metalloproteinase-7 (MMP7), MMP7 (gene 4316) (UniProt P09237); test: NVS_ENZ_hMMP7: NovaScreen (NVS) Enzymatic Assay for human Matrix Metalloproteinase-7 (MMP7) (AID 2283183)
Sequence of human Matrix Metalloproteinase-7 (MMP7), MMP7 (gene 4316) (P09237 whole entry, looked up): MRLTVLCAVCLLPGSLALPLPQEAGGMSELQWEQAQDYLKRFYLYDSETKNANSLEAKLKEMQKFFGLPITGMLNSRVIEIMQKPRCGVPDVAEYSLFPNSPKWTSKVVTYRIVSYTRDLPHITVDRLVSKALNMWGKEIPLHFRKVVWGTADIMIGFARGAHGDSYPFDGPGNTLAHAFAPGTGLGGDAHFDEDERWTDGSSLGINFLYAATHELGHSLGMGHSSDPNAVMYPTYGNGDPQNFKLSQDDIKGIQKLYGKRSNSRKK
Method in brief: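 Cell-free fluorescence enzymatic assay read 1 h after compound addition, activity loss analyzed against DMSO. Primary duplicate testing at 25 uM; compounds meeting threshold rerun in singleton concentration-response up to 50 uM.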

[8] = target: human Ephrin type-B Receptor 1 (EphB1), EPHB1 (gene 2047) (UniProt P54762); test: NVS_ENZ_hEphB1: NovaScreen (NVS) Enzymatic Assay for human Ephrin type-B Receptor 1 (EphB1) (AID 2283154)
Method in brief: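 Cell-free kinase assay with recombinant enzyme, fluorescent substrate and electrophoretic mobility-shift separation of substrate and product; read 1 h after dosing. Single-concentration duplicate screen at 25 uM; loss of signal versus DMSO baseline.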

[9] = target: Glycogen synthase kinase-3 beta (Homo sapiens) (UniProt P49841); test: NVS_ENZ_hGSK3b: NovaScreen (NVS) Enzymatic Assay for human Glycogen Synthase Kinase-3 beta (GSK3b) (AID 2283165)
Sequence of Glycogen synthase kinase-3 beta (Homo sapiens) (P49841 whole entry, looked up): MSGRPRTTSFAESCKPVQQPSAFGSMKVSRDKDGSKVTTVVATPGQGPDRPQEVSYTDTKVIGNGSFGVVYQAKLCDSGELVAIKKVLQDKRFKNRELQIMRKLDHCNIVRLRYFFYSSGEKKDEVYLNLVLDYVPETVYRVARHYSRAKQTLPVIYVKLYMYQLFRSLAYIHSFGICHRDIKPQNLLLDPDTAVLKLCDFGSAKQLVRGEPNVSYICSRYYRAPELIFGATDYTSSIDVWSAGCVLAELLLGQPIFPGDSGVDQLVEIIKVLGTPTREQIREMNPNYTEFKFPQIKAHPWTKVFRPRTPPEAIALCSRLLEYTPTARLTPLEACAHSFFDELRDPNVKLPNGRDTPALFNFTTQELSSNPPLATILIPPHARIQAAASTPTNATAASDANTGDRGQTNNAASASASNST
Method in brief: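 Recombinant enzyme with specific fluorescent substrate, 1 h, product separated by electrophoretic mobility shift. Primary duplicate screen at 25 uM; actives (e.g. 30% inhibition) followed in singleton concentration-response to 50 uM. Signal loss fitted versus DMSO.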

[10] = target: human Insulin Receptor (InsR), INSR (gene 3643) (UniProt P06213); test: NVS_ENZ_hInsR: NovaScreen (NVS) Enzymatic Assay for human Insulin Receptor (InsR) (AID 2283168)
Method in brief: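 Fluorescent substrate phosphorylation by recombinant kinase, product resolved by electrophoretic mobility shift, read 1 h after dosing. Screened in duplicate at 25 uM; hits (e.g., 30% inhibition) run in concentration-response to 50 uM; DMSO as baseline.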

[11] = target: human MAP Kinase-Activated Protein Kinase 2 (MAPKAPK2), MAPKAPK2 (gene 9261) (UniProt P49137); test: NVS_ENZ_hMAPKAPK2: NovaScreen (NVS) Enzymatic Assay for human MAP Kinase-Activated Protein Kinase 2 (MAPKAPK2) (AID 2283178)
Method in brief: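 Cell-free recombinant human MAPKAPK2 activity measured by fluorescence with electrophoretic mobility shift separation of substrate and product, 1 hr after dosing. Loss of signal versus DMSO; primary screen at 25 uM, concentration-response up to 50 uM.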

[12] = target: Protein deacetylase HDAC6 (Homo sapiens) (UniProt Q9UBN7); test: NVS_ENZ_hHDAC6: NovaScreen (NVS) Enzymatic Assay for human Histone Deacetylase 6 (HDAC6) (AID 2283164)
Method in brief: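 Recombinant human HDAC6 with fluorescent substrate, 1 h; product separated from substrate by electrophoretic mobility shift. Primary screen in duplicate at 25 uM; actives retested singly in concentration-response up to 50 uM, fitted relative to DMSO.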

[13] = target: human IkappaB Kinase alpha (IKKa), CHUK (gene 1147) (UniProt O15111); test: NVS_ENZ_hIKKa: NovaScreen (NVS) Enzymatic Assay for human IkappaB Kinase alpha (IKKa) (AID 2283167)
Sequence of human IkappaB Kinase alpha (IKKa), CHUK (gene 1147) (O15111 whole entry, looked up): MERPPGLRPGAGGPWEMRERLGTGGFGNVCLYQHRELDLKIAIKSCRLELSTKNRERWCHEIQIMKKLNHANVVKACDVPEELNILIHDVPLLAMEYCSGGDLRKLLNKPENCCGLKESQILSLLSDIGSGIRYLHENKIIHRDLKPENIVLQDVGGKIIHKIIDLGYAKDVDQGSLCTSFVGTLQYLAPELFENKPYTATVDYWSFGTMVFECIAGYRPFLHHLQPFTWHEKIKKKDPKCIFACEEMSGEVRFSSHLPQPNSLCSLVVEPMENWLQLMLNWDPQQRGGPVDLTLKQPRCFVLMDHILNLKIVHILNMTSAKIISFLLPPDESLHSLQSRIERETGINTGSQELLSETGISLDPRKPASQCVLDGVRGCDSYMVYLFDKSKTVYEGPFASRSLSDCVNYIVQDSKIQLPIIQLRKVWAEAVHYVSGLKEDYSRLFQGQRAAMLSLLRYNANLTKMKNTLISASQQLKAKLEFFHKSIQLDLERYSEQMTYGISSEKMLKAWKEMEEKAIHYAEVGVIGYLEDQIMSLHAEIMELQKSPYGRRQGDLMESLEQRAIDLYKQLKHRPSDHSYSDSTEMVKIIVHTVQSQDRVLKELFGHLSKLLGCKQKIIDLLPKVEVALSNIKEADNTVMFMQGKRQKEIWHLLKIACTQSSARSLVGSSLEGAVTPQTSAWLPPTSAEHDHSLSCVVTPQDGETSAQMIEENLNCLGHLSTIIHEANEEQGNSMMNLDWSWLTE
Method in brief: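 Cell-free recombinant human IKKa with fluorescent substrate, product separated by electrophoretic mobility shift; read 1 hour after dosing. Primary screen duplicate at 25 uM, actives then concentration-response up to 50 uM; loss of signal relative to DMSO.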

[14] = target: Histone deacetylase 3 (Homo sapiens) (UniProt O15379); test: NVS_ENZ_hHDAC3: NovaScreen (NVS) Enzymatic Assay for human Histone Deacetylase 3 (HDAC3) (AID 2283163)
Sequence of Histone deacetylase 3 (Homo sapiens) (O15379 whole entry, looked up): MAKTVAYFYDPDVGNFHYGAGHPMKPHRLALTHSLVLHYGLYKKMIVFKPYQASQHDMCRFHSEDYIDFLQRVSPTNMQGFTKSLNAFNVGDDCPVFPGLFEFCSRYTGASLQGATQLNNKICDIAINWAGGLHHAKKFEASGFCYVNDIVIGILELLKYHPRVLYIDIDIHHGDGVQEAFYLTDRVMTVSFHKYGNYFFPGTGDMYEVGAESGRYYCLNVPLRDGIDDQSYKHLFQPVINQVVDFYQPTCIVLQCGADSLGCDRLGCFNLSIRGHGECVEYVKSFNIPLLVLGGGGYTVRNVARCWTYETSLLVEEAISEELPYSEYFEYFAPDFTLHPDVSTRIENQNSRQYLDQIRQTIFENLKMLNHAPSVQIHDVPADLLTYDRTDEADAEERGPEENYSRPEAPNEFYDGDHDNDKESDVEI
Method in brief: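 Recombinant human HDAC3 with fluorescent substrate, 1 h after dosing; product separated from substrate by electrophoretic mobility shift and read by fluorescence. Primary screen at 25 uM in duplicate; actives (e.g. ≥30% inhibition) retested in concentration-response up to 50 uM.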

[15] = target: human Janus Kinase 2 (Jak2), JAK2 (gene 3717) (UniProt O60674); test: NVS_ENZ_hJak2: NovaScreen (NVS) Enzymatic Assay for human Janus Kinase 2 (Jak2) (AID 2283169)
Method in brief: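 Cell-free recombinant human JAK2 enzyme activity assay, fluorescence/electrophoretic mobility shift read 1 h after dosing. Screened in duplicate at 25 uM, then concentration-response up to 50 uM; activity as signal loss relative to DMSO.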

[16] = target: human Ephrin type-B Receptor 2 (EphB2), EPHB2 (gene 2048) (UniProt P29323); test: NVS_ENZ_hEphB2: NovaScreen (NVS) Enzymatic Assay for human Ephrin type-B Receptor 2 (EphB2) (AID 2283156)
Method in brief: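 Recombinant kinase with fluorescent substrate, product separated by electrophoretic mobility shift, read 1 h after dosing. Duplicate 25 uM screen, then singleton concentration-response to 50 uM max; loss of signal versus DMSO.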

What does the source list for `CN(C)[C@@H]1C(=O)C(C(N)=O)=C(O)[C@@]2(O)C(=O)C3=C(O)c4c(O)cccc4[C@@](C)(O)[C@H]3[C@H](O)[C@@H]12`?
AC50 [1]: 7.61 µM (active); outcome [1]: inactive; outcome [2]: inactive; outcome [3]: inactive; AC50 [4]: 5.86 µM (active) and 7.55 µM (active); outcome [4]: inactive; AC50 [5]: 15 µM (active); AC50 [6]: 19.1 µM (active); outcome [6]: inactive; outcome [7]: inactive

For `O=C(O)c1cc(Oc2ccc(C(F)(F)F)cc2Cl)ccc1[N+](=O)[O-]`, which outcome [1] is on record?
The outcome was “inactive”.

What about the outcome [3] of the same compound?
The outcome was “inactive”.

With `CC(COc1ccc(Oc2ccccc2)cc1)Oc1ccccn1` (stereo unspecified) as the compound, how does the outcome [8] read?
The outcome was “inactive”.

`C[N+]1(C)CCCCC1` was tested. Which outcome [4] did it give?
Its outcome is “inactive”.

Which outcome [6] does the source give for `CC(C1CC1)C(O)(Cn1cncn1)c1ccc(Cl)cc1` (stereo unspecified) here?
The outcome was “inactive”.

`CCNc1nc(Cl)nc(NC(C)(C)C#N)n1` was tested. Which outcome [9] did it give?
The outcome was “inactive”.

What about the outcome [10] of the same compound?
The outcome was “inactive”.

Which outcome [6] does the source give for `COc1ccc(C(=CC(=O)N2CCOCC2)c2ccc(Cl)cc2)cc1OC` here?
Its outcome is “inactive”.

With `Nc1c(Cl)cc([N+](=O)[O-])cc1Cl` as the compound, how does the outcome [9] read?
Its outcome is “inactive”.

What about the outcome [11] of the same compound?
Its outcome is “inactive”.

With `CCC(=NOC/C=C/Cl)C1=C(O)CC(C2CCOCC2)CC1=O` (stereo unspecified) as the compound, how does the outcome [10] read?
The outcome was “inactive”.

Which AC50 [12] does the source give for `N#CSCSC#N` here?
The AC50 was 3.68 µM (active).

What about the outcome [9] of the same compound?
The outcome was “inactive”.

And the outcome [11]?
Its outcome is “inactive”.

What about the outcome [7] of the same compound?
The outcome was “inactive”.

`COc1cccc(C(=O)NN(C(=O)c2cc(C)cc(C)c2)C(C)(C)C)c1C` was tested. Which outcome [13] did it give?
Its outcome is “inactive”.

Which outcome [13] does the source give for `CCC(CC)Nc1c([N+](=O)[O-])cc(C)c(C)c1[N+](=O)[O-]` here?
The outcome was “inactive”.

Which outcome [8] does the source give for `CCCSP(=O)(OCC)Oc1ccc(Br)cc1Cl` (stereo unspecified) here?
The outcome was “inactive”.

And the AC50 [2]?
The AC50 was 0.968 µM (active).

`CCOP(=O)(OCC)Oc1cc(C)nc(C(C)C)n1` was tested. Which AC50 [7] did it give?
The AC50 was 11.8 µM (active).

For `CC(C)N(C(=O)SCC(Cl)=C(Cl)Cl)C(C)C`, which outcome [13] is on record?
The outcome was “inactive”.

Which AC50 [2] does the source give for `CCOP(=S)(OCC)Oc1ccc([N+](=O)[O-])cc1` here?
Its AC50 is 17.5 µM (active).

With `O=c1ccc(=O)[nH][nH]1` as the compound, how does the AC50 [14] read?
The AC50 was 14.5 µM (active).

And the outcome [15]?
Its outcome is “inactive”.

Which results are given for `CNc1cnn(-c2cccc(C(F)(F)F)c2)c(=O)c1Cl`?
outcome [16]: inactive; outcome [14]: inactive
